Screening results as filed in PubChem BioAssay.
Sampled rows, rich in hits. Any-hit rate of the full collection: about 2.1%.
PrPC surface inh – inhibitors of human cell surface prion protein PrPC, primary screen, cell-based, TR-FRET | 370,000 compounds, 0.43% hits | TR-FRET read-out | Major prion protein (Homo sapiens), P04156 | inhibition, % at 13.8 µM; in the data active = inhibition above about 24%; also: 0% = median of the test wells and 100% = reference compound wells
BJeLR lethal – MLPCN primary cell-based screen for lethality selective to Ras in HRASV12 cells; BJeLR (HRASV12) viability, CellTiter-Glo ATP luminescence, 48 h; inhibition, % (concentration not given with the values); 300,000 compounds, 0.17% hits; in the data active = inhibition above about 50%
PrP UTR inh – inhibition of PrP 5' UTR reporter expression. 340,000 compounds, 0.35% hits. AID 488862, 2010. cell-based PrP 5' UTR mRNA reporter, plate reader. inhibition, % (no concentration beside the values); in the data active = inhibition above about 52%; also: 0 = median of the neutral control wells
DUSP3 inh – VHR1 phosphatase inhibitors, primary screen, biochemical, absorbance, uHTS; recombinant VHR phosphatase, pNPP absorbance; Dual specificity protein phosphatase 3 (Homo sapiens), P51452; AID 1654, 2009; inhibition, % at 13.3 µM; 290,000 compounds, 0.52% hits; in the data active = inhibition above about 50%
Target sequence (P51452 whole entry, looked up): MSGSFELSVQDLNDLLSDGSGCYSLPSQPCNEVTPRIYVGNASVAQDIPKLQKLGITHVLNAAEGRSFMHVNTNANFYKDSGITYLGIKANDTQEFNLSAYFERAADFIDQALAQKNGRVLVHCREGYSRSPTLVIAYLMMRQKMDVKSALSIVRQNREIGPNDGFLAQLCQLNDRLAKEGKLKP
PfHsp40 rescue – rescue of yeast from PfHsp40 toxicity, primary screen, S. cerevisiae, ATP luminescence; growth rescue, % at 12.5 µM; AID 504582, 2011; 340,000 compounds, 0.68% hits; S. cerevisiae expressing PfHsp40, growth rescue; in the data active = growth rescue above about 28%, passing the limit was not always enough;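 also: yeast W303a lacking pdr1 and pdr3 grown in galactose medium; growth measured after three days at 30 °C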
MazF activator – activators of E. coli MazEF toxin-antitoxin RNase, primary screen, biochemical, fluorescence, uHTS. FAM/BHQ RNA-DNA oligo cleavage fluorescence, 5 h. 350,000 compounds, 0.32% hits. activation, % at 20 µM. Endoribonuclease toxin MazF (Escherichia coli (strain K12)), P0AE70; in the data active = activation above about 50%
Target sequence (P0AE70 whole entry, looked up): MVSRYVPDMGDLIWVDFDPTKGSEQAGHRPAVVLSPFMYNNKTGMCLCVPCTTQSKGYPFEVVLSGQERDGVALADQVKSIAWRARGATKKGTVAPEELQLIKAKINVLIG
Active calls of the source: *; . = not tested or not shown; + = active, no number.

SMILES | PrPC surface inh | BJeLR lethal | PrP UTR inh | DUSP3 inh | PfHsp40 rescue | MazF activator
O=C1c2ccccc2C(c2nnnn2-c2ccc3c(c2)OCCO3)N1Cc1cccnc1 (stereo not drawn) | 0 | . | . | . | . | .
Cc1[nH]c2ccccc2c1N=Nc1ccccc1F | 8 | -5 | -25 | 7 | 170* | 14
Cc1ccsc1C(=O)NN=C1CCCCCC1 | 1 | 1 | -23 | 53* | -1 | 8
CC(=O)c1cccc(-c2ccnc3c2CC(C(=O)Nc2cccc(OC(F)(F)F)c2)O3)c1 (stereo not drawn) | 1 | . | . | . | . | .
O=C1Nc2ccccc2/C1=C/c1cnc(-c2ccccc2)[nH]1 | 3 | -3 | -91 | -22 | 1 | 98*
Nc1cc2nsnc2cc1Br | -18 | -8 | -9 | 52* | 2 | -4
CCN(CC)c1ccc(/C=N/NC(=O)c2ccc3nc[nH]c3c2)c(O)c1 | . | 53* | 11 | 16 | -1 | 9
CN(C)c1ccc(/C=N/NC(=O)c2ccccn2)cc1 | -4 | 11 | -10 | 0 | 2 | 5
O=C1C=C(OCCF)CC(c2ccccc2C(F)(F)F)O1 (stereo not drawn) | 7 | . | . | . | . | .
CCOC(=O)C1CCN(C(=O)COC(=O)C23CC4CC(CC(C4)C2)C3)CC1 | -5 | . | -32 | . | 0 | 0
Cc1ccc(NC(=O)CN2C(=O)S/C(=C/c3ccc(-c4cc(C(=O)O)ccc4C)o3)C2=O)cc1C | -1 | -8 | 0 | 29 | -1 | 75*
Cc1cc(N2CCN(C(=O)c3ccco3)CC2)n2ncnc2n1 | 2 | -11 | -16 | 1 | 0 | -8
COc1ccc(-c2cc3c(=O)n(CC(=O)NCc4cccnc4)ncn3n2)cc1 | 11 | -5 | -10 | 21 | 0 | -5
CCC(C(=O)NC1CCCC1)N(C(=O)Cn1nnc(-c2ccc(C)o2)n1)c1ccc(F)cc1 (stereo not drawn) | -2 | -9 | -21 | 53* | 0 | -3
CCOC(=O)C(=N/O)/C(C)=N/NC(=O)C(=O)Nc1cc(Cl)ccc1Cl | 3 | -3 | -16 | 37 | -1 | 1
Clc1ccc(-c2nnc3sc(-c4ccc(Br)o4)nn23)cc1 | -7 | . | -40 | 2 | 0 | +
Cc1c(C(=O)N2CCCC2)oc2ccc(Br)cc12 | 2 | -1 | 2 | 53* | 0 | 0
C=CCn1c(SCCN2CCOCC2)nc2c1c(=O)[nH]c(=O)n2C | 14 | -6 | -16 | 18 | 1 | 1
CN(CCc1ccccc1)C(=O)c1ccc2c(c1)ncn2C1CCCCC1 | -2 | . | . | . | . | .
CC(=O)c1ccc(N(CC(=O)NC2CCCC2)C(=O)CNC(=O)c2ccco2)cc1 | -5 | -7 | -31 | 10 | 0 | 2
CC(=O)Nc1ccc(S(=O)(=O)N[C@@H](C)C(=O)N2CCN(c3ccccn3)CC2)cc1 | 9 | 2 | -19 | . | 0 | 3
CCN1CCN(C(=O)CN2C(=O)COc3ccc(S(=O)(=O)N4CCOCC4)cc32)CC1 | -1 | 1 | -13 | 57* | 1 | 4
Cc1ccnc(SCc2cc(=O)c(OC(=O)c3ccc(S(=O)(=O)N(C)C)cc3)co2)n1 | 0 | 7 | 0 | 8 | 88* | -2
O=C(Nc1ccc(F)cc1)OCc1cn(Cc2cc(F)ccc2F)nn1 | -2 | . | . | . | . | .
O=C(N=Nc1c(O)[nH]c2ccc([N+](=O)[O-])cc12)c1ccccc1Cl | -7 | 7 | -23 | 57* | 0 | 2
SMILES | PrPC surface inh | BJeLR lethal | PrP UTR inh | DUSP3 inh | PfHsp40 rescue | MazF activator
O=C1C=CC(=O)N1c1ccc(Sc2ccc([N+](=O)[O-])cc2)cc1 | . | 64* | . | 0 | . | .
COc1ccc(-n2c(Cn3c(=O)sc4ccccc43)nnc2SCC(=O)N2CCCC2)cc1 | -8 | . | -5 | 50* | 0 | 3
CSc1ccccc1NC(=O)Nc1ccc(F)c(Cl)c1 | 16 | -3 | -18 | 29 | -1 | 0
Cc1csc(NC(=O)CSc2nccn2Cc2ccco2)n1 | -7 | -3 | -19 | 15 | -1 | -1
Cc1ccc(N=Cc2cc(Cc3ccccc3Cl)cc([N+](=O)[O-])c2O)c(O)c1 | . | -4 | -16 | 23 | 83* | -8
CCNC(=O)N1C(=O)C2(OCCO2)c2ccccc21 | -5 | 7 | -16 | 21 | -1 | 5
O=C(Oc1coc(CSc2ncccn2)cc1=O)c1ccc([N+](=O)[O-])cc1 | -6 | . | . | . | . | .
Cc1ccn2c(NC3CCCC3)c(-c3ccncc3)nc2c1 | -3 | -7 | -15 | -6 | 3 | -3
CCCC(=O)NCc1ccc2c(c1)cc(C)n2C | -6 | -2 | -42 | 11 | -1 | 1
O=C(Cc1ccccc1F)Nc1nc(-c2ccc(F)c(F)c2)cs1 | 20 | -11 | -16 | 23 | 242* | 26
Cc1cccc2sc(NNC(=O)c3ccc(S(=O)(=O)N4CCc5ccccc5C4)cc3)nc12 | 3 | 16 | 8 | 15 | 410* | 1
O=C(CC(=O)Nc1ccccc1C(=O)O)NNC(=O)Cc1ccccc1 | -1 | 5 | -8 | -12 | 1 | 2
Cc1cc2c(cc1C)CSC(c1c(O)ccc3ccccc13)SC2 | -1 | 8 | -21 | -8 | 160* | 7
COc1ccc(C(=O)NC(Cc2ccccc2)c2ccc3c(c2)OCCCO3)cc1 (stereo not drawn) | 3 | 2 | -9 | 2 | 0 | -1
CCC(NS(=O)(=O)c1ccc(C)cc1)C(=O)N1CCN(c2ccccn2)CC1 (stereo not drawn) | 0 | -2 | -31 | 50* | -2 | 4
S=c1[nH]nc(-c2ccco2)n1-c1ccc(Br)cc1 | 9 | -6 | -11 | . | 43* | 6
Nc1ccc(C(=O)O)cc1 | 1 | 3 | 3 | . | 0 | -7
CC(=O)NC(Cc1cc(C)ccc1C)C(=O)N1CCN(C(=O)c2ccc([N+](=O)[O-])cc2)CC1 (stereo not drawn) | 0 | -1 | -41 | 54* | 2 | 5
CCCCN(C)S(=O)(=O)c1cc2c(cc1Br)CCN2C(=O)C1CC1 | -6 | . | -26 | . | 123* | -3
CCOC(=O)/C=c1\s/c(=C\c2c(OCC)ccc3ccccc23)c(=O)n1CC(=O)NCC1CCCO1 (stereo not drawn) | -11 | 0 | -18 | 9 | 2 | -17
